Data taken from PubChem BioAssay (NCI).
Where “and” joins values, the source holds several entries; their conditions need not be identical. Identical values can stand only once. This is part of a sample that, as a whole, favours compounds with a hit. Of some 83,000 tested, about 20% had one in any assay.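 96-well plates, one dose, 48 hours. Percent growth reported; active if below 10.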 Calls of active or inactive are those of the source.

Legend:
Test in all cases: NCI-60 one-dose screen, 48 h (100 = growth as untreated, 0 = no growth, -100 = all killed)
Details in all cases: 10 µM unless noted
[1] = system: NCI-H23 lung
[2] = system: NCI-H226 lung
[3] = system: NCI-H322M lung
[4] = system: HOP-62 NSCLC
[5] = system: NCI-H460 lung
[6] = system: HOP-92 NSCLC
[7] = system: NCI-H522 lung
[8] = system: A549/ATCC NSCLC
[9] = system: 786-0 renal
[10] = system: COLO 205 colon
[11] = system: DU-145 prostate
[12] = system: K-562 leukemia
[13] = system: MALME-3M melanoma
[14] = system: MDA-MB-231 breast
[15] = system: RXF 393 renal
[16] = system: SF-268 CNS
[17] = system: SF-295 CNS
[18] = system: SF-539 CNS
[19] = system: UACC-257 melanoma
[20] = system: M14 melanoma

Compound	growth [1]	growth [2]	growth [3]	growth [4]	growth [5]	growth [6]	growth [7]	growth [8]	growth [9]	growth [10]	growth [11]	growth [12]	growth [13]	growth [14]	growth [15]	growth [16]	growth [17]	growth [18]	growth [19]	growth [20]
CC(=O)c1nn(-c2ccccc2)/c(=N/N=Cc2cn(-c3ccccc3)nc2-c2cc3ccccc3oc2=O)s1	109% (inactive)	105% (inactive)	93.2% (inactive)	101% (inactive)	117% (inactive)	94.7% (inactive)	95.6% (inactive)	102% (inactive)	105% (inactive)	117% (inactive)	107% (inactive)	98.5% (inactive)	104% (inactive)	82.6% (inactive)	111% (inactive)	104% (inactive)	103% (inactive)	99.6% (inactive)	108% (inactive)	97.4% (inactive)
C=C1C(=O)O[C@H]2[C@H]1CC/C(CNS(=O)(=O)c1ccc3ccccc3c1)=C\CC[C@@]1(C)O[C@@H]21	-3.15% (active)	-25.4% (active)	92.1% (inactive)	78.4% (inactive)	91.7% (inactive)	-29.6% (active)	-78.6% (active)	69% (inactive)	-67% (active)	-84.5% (active)	-85% (active)	-19.3% (active)	-22.6% (active)	2.57% (active)	-80.8% (active)	51.4% (inactive)	71.2% (inactive)	9.99% (active)	-54.4% (active)	-32.6% (active)
CCOC(=O)CC1CSC(c2cccc(Cl)c2)=N1 (configuration not stated)	94.6% (inactive)	113% (inactive)	93.3% (inactive)	111% (inactive)	108% (inactive)	119% (inactive)	101% (inactive)	95.3% (inactive)	84.8% (inactive)	120% (inactive)	111% (inactive)	92.9% (inactive)	108% (inactive)	105% (inactive)	106% (inactive)	101% (inactive)	102% (inactive)	114% (inactive)	99.1% (inactive)	101% (inactive)
N#CSc1c[nH]c2ccc(/C=C/C(=O)/C=C(/C=C/c3ccc4[nH]cc(SC#N)c4c3)OB(F)F)cc12	-28.3% (active)	-66.1% (active)	94.9% (inactive)	14.7% (inactive)	3.07% (active)	-74.1% (active)	-69.7% (active)	4.65% (active)	-46.5% (active)	-63.9% (active)	1.62% (active)	-27.2% (active)	-32.6% (active)	-35.9% (active)	-64.4% (active)	2.42% (active)	35.7% (inactive)	-13.2% (active)	-29.8% (active)	-39.9% (active)
COc1c(NC=O)c2c(c([N+](=O)[O-])c1OC)C(=O)OC2	113% (inactive) and 97.9% (inactive)	110% (inactive) and 103% (inactive)	98.1% (inactive)	99.2% (inactive) and 104% (inactive)	115% (inactive) and 99.9% (inactive)	103% (inactive) and 92.8% (inactive)	98.7% (inactive) and 112% (inactive)	95.8% (inactive) and 101% (inactive)	106% (inactive)	108% (inactive) and 114% (inactive)	130% (inactive) and 119% (inactive)	125% (inactive) and 102% (inactive)	–	104% (inactive) and 89.8% (inactive)	113% (inactive) and 105% (inactive)	112% (inactive) and 105% (inactive)	109% (inactive) and 96.4% (inactive)	120% (inactive) and 87.3% (inactive)	97.4% (inactive) and 111% (inactive)	104% (inactive) and 100% (inactive)
Cn1cc(C2=C(c3cccc4ccccc34)C(=O)NC2=O)c2cc(Br)ccc21	93.5% (inactive)	103% (inactive)	100% (inactive)	111% (inactive)	104% (inactive)	171% (inactive)	99.8% (inactive)	91.3% (inactive)	84.7% (inactive)	92% (inactive)	110% (inactive)	87.2% (inactive)	143% (inactive)	113% (inactive)	102% (inactive)	102% (inactive)	102% (inactive)	121% (inactive)	138% (inactive)	114% (inactive)
C/C(=C(\c1ccc(OCCN2CCOCC2)cc1)c1ccc(OC(=O)C2CCCCC2)cc1)c1ccc(Cl)cc1	88.9% (inactive)	103% (inactive)	91.9% (inactive)	99.4% (inactive)	97.5% (inactive)	71% (inactive)	62.8% (inactive)	92.9% (inactive)	80.6% (inactive)	103% (inactive)	103% (inactive)	66.1% (inactive)	104% (inactive)	98.8% (inactive)	94.9% (inactive)	95.8% (inactive)	106% (inactive)	105% (inactive)	99% (inactive)	87.4% (inactive)
CCOC(=O)N(O)c1ccc(/C=C/c2ccccc2)cc1	75.9% (inactive) and 51.3% (inactive)	-39.4% (active)	79.6% (inactive) and 76.4% (inactive)	66.5% (inactive)	23.5% (inactive) and 22% (inactive)	67.4% (inactive)	67.5% (inactive) and 48.4% (inactive)	44% (inactive) and 77.1% (inactive)	70.3% (inactive) and 73.7% (inactive)	88.5% (inactive) and 84.7% (inactive)	65.7% (inactive) and 61.4% (inactive)	39.9% (inactive) and 40.3% (inactive)	96.6% (inactive) and 117% (inactive)	67.3% (inactive) and 54% (inactive)	76.8% (inactive) and 69.1% (inactive)	86.3% (inactive) and 81.3% (inactive)	41.7% (inactive) and 11.4% (inactive)	96.5% (inactive) and 85.1% (inactive)	-40.5% (active) and -36.8% (active)	66.7% (inactive) and 58.8% (inactive)
O=C(Oc1ccc(CO[N+](=O)[O-])cc1)c1ccccc1	-71.1% (active)	-96.5% (active)	-88.1% (active)	-86.5% (active)	-65.3% (active)	-88% (active)	-67.2% (active)	-9.66% (active)	-87.7% (active)	-74.2% (active)	-94.6% (active)	-37.1% (active)	-69.9% (active)	-80.6% (active)	-86.2% (active)	-84.8% (active)	-91.9% (active)	-90% (active)	-78% (active)	-83% (active)
C[C@]12CCc3c(ccc4cc(O)ccc34)[C@@H]1C[C@H](O)[C@@H]2O	94.2% (inactive)	94.7% (inactive)	107% (inactive)	91.7% (inactive)	97.8% (inactive)	85.6% (inactive)	98.1% (inactive)	106% (inactive)	111% (inactive)	109% (inactive)	108% (inactive)	105% (inactive)	113% (inactive)	79.9% (inactive)	102% (inactive)	103% (inactive)	95.3% (inactive)	102% (inactive)	102% (inactive)	103% (inactive)
CN(C)C1CCN(C(=O)c2ccc(NC(=O)Nc3ccc(-c4nc(N5CCOCC5)c5cccn5n4)cc3)cc2)CC1	15.5% (inactive)	-7.75% (active)	-9.27% (active)	-12.9% (active)	6.48% (active)	-31.2% (active)	14.6% (inactive)	3.9% (active)	-18.6% (active)	–	0.561% (active)	18.9% (inactive)	-32.6% (active)	0.146% (active)	-30.4% (active)	2.29% (active)	-37.1% (active)	-39.6% (active)	-18.3% (active)	–
